Cruzain inh noDet = inhibitors of Trypanosoma cruzi cruzain without detergent | Potency, µM, for inactives: max response, negative = inhibition, actives largely listed as inhibitors | purified cruzain, Z-FR-AMC fluorescence, no detergent | actives 2.3% (n = 200,000) | AID 1476;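 further: plate controls were enzyme without inhibitor for no effect and buffer without enzyme for full effect; nearly all actives have a fitted effect of over 40% in size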
Target sequence (P25779 123-467 limits assumed): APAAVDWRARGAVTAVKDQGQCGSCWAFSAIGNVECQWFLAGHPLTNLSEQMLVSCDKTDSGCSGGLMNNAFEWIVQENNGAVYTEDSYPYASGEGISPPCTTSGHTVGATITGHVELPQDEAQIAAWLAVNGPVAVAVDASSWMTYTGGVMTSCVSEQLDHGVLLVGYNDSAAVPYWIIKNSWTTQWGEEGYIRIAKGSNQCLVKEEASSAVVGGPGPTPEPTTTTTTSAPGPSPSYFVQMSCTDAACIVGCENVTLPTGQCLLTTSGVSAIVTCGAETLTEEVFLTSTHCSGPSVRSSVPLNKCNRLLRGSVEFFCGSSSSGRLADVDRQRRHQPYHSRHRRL
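Detergent-free condition (0.00005% Triton X-100) in acetate buffer pH 5.5 with DTT. 1.5 nM enzyme and compound were pre-mixed 15 min, then 2 uM Z-FR-AMC substrate added; reaction progress from fluorescence change between first and third reads (60 s).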
Cruzain inh Det = blocks cruzain activity in presence of Triton detergent | Potency, µM, inactives show max response, negative = inhibition, hits mostly inhibitors | purified cruzain, Z-FR-AMC fluorescence, 0.01% Triton | actives 0.43% (n = 200,000);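 further: plate controls were neutral wells for no effect and buffer without enzyme for full effect; nearly all actives have a fitted effect of over 40% in size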
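Z-FR-AMC hydrolysis (2 uM substrate) by cruzain (1.5 nM) monitored kinetically at ex 360/em 450 nm after 15 min room-temperature compound exposure; 0.01% Triton X-100, pH 5.5, 5 mM DTT.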
* marks the source's active call; other numbers are inactive results; ? = inconclusive. Sampled rows, rich in hits. Any-hit rate of the full collection: about 2.5%. The call rests on the fitted dose curve; in most records, active means well fitted curve in the direction sought with a large enough effect; inconclusive means small, poorly fitted or top-dose-only effect, or another doubt; inactive means no such curve, though single readings can be large; an effect the other way counts as inactive or inconclusive. Potency means the concentration at half of the fitted maximal effect.

SMILES	Cruzain inh noDet	Cruzain inh Det
O=C(Nc1ccc(N2CCCC2)cc1)c1cccc(F)c1	?	-14.4%
O=C(c1ccco1)[C@@H]1[C@@H]2C(=O)N(c3ccc(F)cc3)C(=O)[C@@H]2[C@H]2C=Cc3ccccc3N21	25.1µM*	-6.3%
CN(Cc1cc(Br)cc(Br)c1N)C1CCCCC1	-1.9%	-2.9%
CCOc1ccc(CN2C(=O)c3ccccc3Sc3ccc(C(=O)NCc4ccco4)cc32)cc1	31.6µM*	-4.0%
CCCN(CCC)S(=O)(=O)c1ccc(C(=O)NNc2nc(-c3ccccc3)c3cc(Br)ccc3n2)cc1	10µM*	-2.1%
CCCCCCOc1ccc(/C=c2\s/c(=C(/C#N)C(=O)NCc3ccco3)n(-c3ccccc3)c2=O)cc1	3.16µM*	-0.9%
CC1(C)c2ssc(=S)c2-c2ccccc2N1C(=O)c1ccco1	?	-4.2%
C=CCNc1ncnc2c1[nH]c1ccc(C)cc12	-18.3%	-20.7%
CCOC(=O)c1cc2c(=O)n3ccccc3nc2n(Cc2ccco2)c1=NC(=O)c1cccc(F)c1	-6.1%	-16.3%
Cc1cc(C)n(Cc2ccc(Cl)cc2Cl)c(=O)c1S(=O)(=O)c1ccccc1	-14.4%	-8.8%
COc1ccc(Nc2nc3cc(Cl)c(Cl)cc3n3cnnc23)cc1Cl	-4.9%	-0.9%
COc1ccc(Br)cc1C1Sc2ccccc2NC2=C1C(=O)c1ccccc12 (stereo unspecified)	15.8µM*	-1.7%
Cc1ccc(NC(=O)Cn2c(=O)nc(-c3ccccc3)c3ccccc32)cc1	4.6%	-0.8%
COc1ccc(/C=C/C(=O)OCCC(C)C)cc1	0.8%	0.6%
COC(=O)/C=C1/SC(=NC(=O)c2ccccc2)NC1=O	0.9%	-22.2%
COc1ccc(-c2cn3nc(N4CCCC(C(=O)Nc5cccc(OC)c5)C4)sc3n2)cc1 (stereo unspecified)	-27.7%	-4.7%
COc1ccc(-c2nnc(-c3cc4ccccc4oc3=O)o2)cc1	15.8µM*	-0.7%
CCOc1ccccc1NC(=O)c1nnn(CC(=O)Nc2ccc(OC)c(OC)c2)c1N	3.2%	-2.4%
O=C(COc1ccccc1)NC(=S)Nc1ccc2c3c(cccc13)CC2	?	-7.5%
Cn1c(-c2ccc(-c3ccccc3)cc2)c[nH]c1=S	10µM*	-8.8%
CC(=O)Nc1ccc(S(=O)(=O)N(Cc2ccccc2)Cc2ccccc2)cc1	?	-9.1%
CCCc1c(C)c2cccc(C)c2[nH]c1=O	-11.4%	2.6%
CCCn1c(-c2ccc(F)cc2)nc2c(NCCCN3CCOCC3)nc(C)nc21	-4.0%	7.1%
CCOc1ccc(CCNCc2c(C(=O)O)c(C)n(Cc3ccccc3F)c2C)cc1	3.0%	-3.0%
Cc1cc(C)cc(OCC(=O)Nc2ccc(F)cc2)c1	-18.6%	0.2%
SMILES	Cruzain inh noDet	Cruzain inh Det
CCOc1ccccc1-c1nc(Cn2c(=O)cc(C)c3c(C)nn(-c4ccccc4)c32)c(C)o1	-2.3%	-0.1%
COc1cccc(N=Nc2c(N)[nH]n3c(=O)cc(-c4ccccc4)nc23)c1	12.6µM*	0.1%
C[C@@H](O)CCC[C@H](O)/C=C/[C@H]1[C@H](O)CC(=O)[C@@H]1C/C=C\CCCC(=O)O	-3.1%	2.2%
O=C(Nc1ccccc1)Nc1nc(-c2ccc(Cl)cc2)cs1	15.8µM*	1.7%
Cc1cnc(Nc2nc3ccccc3o2)nc1C(=O)Nc1cccc(C(F)(F)F)c1	-6.3%	-2.4%
Cc1ccc(NC(=O)CN2C(=O)/C(=C\c3cccs3)SC2=S)cc1	5.01µM*	-3.9%
COc1ccccc1NS(=O)(=O)c1cccc(C(=O)N/N=C/c2ccc(N3CCOCC3)cc2)c1	?	-6.7%
CCCCOc1ccc(/C=C/C(=O)Nc2ccc([N+](=O)[O-])cc2C)cc1	25.1µM*	-1.0%
Cc1cc(C(=O)CSc2nnnn2-c2ccccc2)c(C)n1CCc1ccccc1	-9.3%	0.5%
Cc1c(C(=O)OCc2ccccc2)[nH]c2c1C(=O)CC(c1ccc(C(C)(C)C)cc1)C2 (stereo unspecified)	-9.4%	-1.6%
O=C(Nc1ccc(Br)cn1)c1cccc(-c2cc3ccccc3oc2=O)c1	?	-12.2%
Cc1c(Cl)cccc1N=c1c([N+](=O)[O-])nn(-c2ccccc2)n1O	20µM*	1.8%
N#Cc1cc(-c2ccccc2)nnc1Sc1ccc(F)cc1	4.3%	-0.5%
Cc1cccn2c(=O)c(C(=O)N3CCN(c4ccc(Cl)cc4)CC3)cnc12	9.2%	-9.0%
COc1ccc(COc2cc(-c3cccc(OC)c3)nc3ccc(NC(=O)c4ccc(C)cc4)cc23)cc1	7.94µM*	3.2%
Cc1ccc(NC(=O)c2ccc(CNS(=O)(=O)c3cccc(C(F)(F)F)c3)cc2)cc1	25.1µM*	-12.7%
CCc1c(C)c2ccc(O)c(CN3CCN(c4ccc(OC)cc4)CC3)c2oc1=O	-4.3%	-4.9%
CCS(=O)(=O)NCc1ccc2[nH]c3c(c2c1)CCCC3	-22.0%	-6.4%
COc1ccccc1NS(=O)(=O)c1cc([N+](=O)[O-])ccc1N/N=C/c1c(C)[nH]c2ccccc12	7.94µM*	-0.3%
CCOC(=O)c1sc(Nc2nc3c(OC)cccc3s2)cc1C	-2.0%	-12.9%
Cc1ccc2[nH]c3c(NCCN4CCOCC4)ncnc3c2c1	20µM*	-26.2%
O=C(COc1ccc2ccccc2c1)NCCNC(=O)COc1ccc2ccccc2c1	25.1µM*	7.2%
CC1(C)CC(=O)C(C(c2cccc(O)c2O)C2C(=O)CC(C)(C)CC2=O)C(=O)C1	-7.5%	3.2%
COc1ccc2oc(=O)c(-c3nnc(-c4ccc(C)cc4)o3)cc2c1	-6.8%	11.2%
N#Cc1c[nH]n2c(NC3CCCC3)c(-c3ccc(Cl)cc3)nc12	?	-8.3%
SMILES	Cruzain inh noDet	Cruzain inh Det
COc1ccc(NC(=O)c2c(-c3ccc(C)cc3)nnc3ccccc23)cc1OC	-8.0%	-1.2%
COc1ccccc1NC(=O)c1cc(Cl)ccc1NC(=O)c1ccco1	2.9%	-2.7%
Cc1cc(C(=O)CSc2nnc(NCc3ccccc3)s2)c(C)n1C	-12.4%	-1.4%
CCOc1ccc(N2C(=O)N(Cc3ccc(C)cc3C)c3ccccc3S2(=O)=O)cc1	25.1µM*	0.1%
O=C(Nc1ccc2c(c1)OCCO2)c1c(F)cccc1F	-12.9%	-1.3%
Fc1cccc(Nc2nc3ccccc3n3nnnc23)c1	?	-0.1%
COc1ccc(N2C(=O)CS(=O)(=O)C23C(=O)N(Cc2ccc(F)cc2)c2ccc(C)cc23)cc1 (stereo unspecified)	3.16µM*	-2.8%
Cc1c(Cl)cnc(NC(=O)COC(=O)c2cc3c(s2)CCC(C)C3)c1Cl (stereo unspecified)	?	-1.1%
COc1ccc2c(c1)CC/C(=C/c1ccco1)C2=O	20µM*	22.4µM*
N#Cc1cccc(NC(=O)CSc2ccc3c4c(cccc24)C(=O)c2ccccc2-3)c1	10µM*	1.7%
Cc1ccc(N=c2c([N+](=O)[O-])nn(-c3ccccc3)n2O)c(C)c1	?	-6.6%
O=c1c2ccccc2nnn1CSc1nnc(-c2cccs2)n1Cc1ccccc1	-11.6%	-1.6%
Nc1ncnc2c1ncn2[C@H]1O[C@@H](CO)[C@@H](O)[C@H]1N	5.3%	-1.9%
CC1CCN(c2ccc(-c3cccc(NS(=O)(=O)c4ccc(Cl)s4)c3)nn2)CC1	-28.4%	-5.4%
Cc1cccc(OCCCn2c(CCNC(=O)C(C)(C)C)nc3ccccc32)c1	?	-3.2%
